VP16 counter – Gal4-VP16 reporter inhibition counter-screen; Drosophila S2 Gal4-VP16 UAS-luciferase, luminescence, 20 h; 3.5% of 310,000 active; Potency, µM (titrated, usually from 53.6 µM), without a hit: top-dose activity, negative = inhibition, usual class: inhibitors;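 also: Gal4-VP16 expression switched on by copper sulfate through the metallothionein promoter; nearly all actives have a fitted effect of over 50% in size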
TDP1 cell noCPT – qHTS for Inhibitors of human tyrosyl-DNA phosphodiesterase 1 (TDP1): qHTS in cells in absence of CPT; 15% of 420,000 active; Potency, µM (series often up to 46.2 µM), without a hit: top-dose activity change, negative = growth inhibition, most hits filed as inhibitors; DT40 Tdp1-/- hTDP1 cells, no CPT, ATP luminescence, 48 h; also: nearly all actives have a fitted effect of over 55% in size
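Seeded 400 DT40-hTDP1 cells/well (vehicle DMSO, no 20 nM CPT); pinned compounds; ≥48 hr at 37 °C; CellTiter-Glo luminescence as viability measure.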
RORg inh – ROR gamma (mouse) transcription inhibition; P51450; Drosophila S2 Gal4-RORgamma UAS-luciferase reporter, 20 h; Potency, µM (highest dose often 53.6 µM), without a hit: at the highest dose activity change, negative = inhibition, hits mostly inhibitors; 5.4% of 310,000 active; AID 2551; also: nearly all actives have a fitted effect of over 60% in size
Target sequence (P51450 whole entry, looked up, the tested form may be a part): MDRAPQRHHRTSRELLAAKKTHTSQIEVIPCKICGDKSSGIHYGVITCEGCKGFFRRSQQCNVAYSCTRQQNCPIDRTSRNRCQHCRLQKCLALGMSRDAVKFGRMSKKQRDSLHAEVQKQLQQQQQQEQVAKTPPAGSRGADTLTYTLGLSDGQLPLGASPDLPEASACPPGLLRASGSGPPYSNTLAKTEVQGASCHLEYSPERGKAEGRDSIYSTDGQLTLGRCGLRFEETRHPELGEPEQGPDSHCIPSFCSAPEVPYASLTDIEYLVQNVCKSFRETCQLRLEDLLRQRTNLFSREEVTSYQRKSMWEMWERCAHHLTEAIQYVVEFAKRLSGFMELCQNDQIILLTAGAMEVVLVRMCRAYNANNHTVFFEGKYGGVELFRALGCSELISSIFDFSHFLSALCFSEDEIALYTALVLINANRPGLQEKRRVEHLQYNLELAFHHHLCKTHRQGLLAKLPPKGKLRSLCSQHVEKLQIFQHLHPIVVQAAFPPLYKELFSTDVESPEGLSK
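Schneider cells (Drosophila), stable Gal4 DBD–ROR gamma + UAS-luc; 1 hr cmpd preincubation; Cu2+ induction 700 uM final; 20 hr ambient; luminescence.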
ELG1 repair inh – ELG1-dependent DNA repair inhibition; Potency, µM (highest dose often 46.1 µM), for inactives: top-dose activity change, negative = inhibition, actives largely listed as inhibitors; AID 504467; HEK293T ELG1-luciferase reporter, luminescence, 16 h; DNA damage induced by 5-fluorouridine; 2.3% of 330,000 active; also: nearly all actives have a fitted effect of over 55% in size
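5-Fluorouridine DNA damage + compound/DMSO, 2,000 cells/well, 16 h, 37 °C/5% CO2. ONE-Glo, 30 min RT, luminescence. Readout = decrease in reporter signal.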
TDP1 cell CPT – DT40-hTDP1 cell growth loss with CPT; 12% of 420,000 active; AID 686979; chicken DT40 Tdp1-/-;hTDP1 cells + 20 nM CPT, ATP luminescence, 48 h; Potency, µM (doses to about 46.2 µM), for inactives: at the top dose activity change, negative = growth inhibition, usual class: inhibitors; also: nearly all actives have a fitted effect of over 55% in size
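Cell growth measured by CellTiter-Glo luminescence after a minimum 48 h, 37 C compound exposure with 20 nM CPT in Tdp1-knockout DT40 cells stably expressing hTDP1, seeded 400/well; qHTS titration format.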
ALOX12 inh – inhibitors of human 12S-lipoxygenase ALOX12; P18054; purified 12hLO, xylenol orange hydroperoxide absorbance; Potency, µM (highest dose often 108 µM), for the others: at the top dose activity change, negative = inhibition, actives largely listed as inhibitors; 1.1% of 580,000 active; AID 1671190
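Hydroperoxide product was detected by ferrous iron/xylenol orange as the 573 to 405 nm absorbance ratio. Arachidonic acid at 40 uM (final) was turned over for 30 min at room temperature by 150 nM human 12hLO, pH 7.0 Hepes buffer, after 15 min compound preincubation.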
* hit, by the source's call; i = inactive; ? = inconclusive; . = not tested or not shown; [ ] = another dose, or the depositor's remark. In the library only some 15% were active in any assay of this set; here they are far more common. Calls follow the shape of the dose curve; as a rule, active = well fitted curve in the direction sought with a large enough effect; inconclusive = small, poorly fitted or top-dose-only effect, or another doubt; inactive = no such curve, though single readings can be large; an effect the other way counts as inactive or inconclusive. % is scaled to controls: 0 for no effect and ±100 for the full control effect; potency is read from the fitted curve at half-maximal effect.

SMILES	VP16 counter	TDP1 cell noCPT	RORg inh	ELG1 repair inh	TDP1 cell CPT	ALOX12 inh
Cc1ccc(Cc2c(C3CCCCC3)nc3ccc(C)cn23)cc1	.	18µM*	.	.	18µM*	?
COc1ccc2c(c1)[C@H]1[C@H](CO2)[C@H](c2ccccc2)[C@]2(C)C(=O)Nc3ccc(Br)cc3C(=O)N12	.	?	.	15%	16µM*	-21%
COc1ccc(NC(=O)N2CCN(c3ccc([N+](=O)[O-])cc3)CC2)cc1OC	16%	18µM*	42%	-11%	?	-17%
Cc1oc(-c2ccccc2F)nc1CN1CCC(C(=O)NC2CCCc3ccccc32)CC1 (stereo not given)	-11%	?	?	?	15µM*	0%
COCC(C)NC(=O)CSc1nc(-c2ccccc2)c(-c2ccccc2)o1 (stereo not given)	13%	8.2µM*	27%	?	12µM*	?
Fc1ccc(NCc2nc3ccccc3n2CCOc2ccccc2Cl)cc1	.	?	.	.	?	5%
C/C(=N\NC(=O)c1nnn(-c2nonc2N)c1C(C)C)c1cc(C)sc1C	2%	?	-1%	1%	?	8%
CC(=O)NCCNc1nc2c(-c3cccc(C)c3)nnn2c2ccc(Cl)cc12	.	21%	.	.	14%	-7%
COCCn1c(=O)[nH]c(=O)c2c3c(cnc21)C(=O)CC(c1ccc(F)cc1)C3 (stereo not given)	.	.	.	.	.	2%
O=C(Nc1ccccc1-c1nc(Cc2ccccc2)no1)c1ccncc1	.	.	.	.	.	17%
Cc1cccc(NC(=O)CSc2nncn2CCc2cccs2)c1C	.	.	.	.	.	10%
CC(C)C[C@H]1CN([C@@H](CC(C)C)CN2CCC[C@@H]2CN2C(=S)NC[C@@H]2Cc2ccc(O)cc2)C(=S)N1CCc1ccccc1	.	9.2µM*	.	.	13µM*	?
FC(F)(F)c1cc(Cl)c2nnc(SCc3cccc(Br)c3)n2c1	.	.	.	.	.	25%
Cn1c(SCC(=O)N2CCc3ccccc32)nnc1-c1cccc(F)c1	.	.	.	.	.	6%
Cc1cc(C(=O)NCC(=O)N2CCCCCNC(=O)CC2c2ccccc2)nn1C (stereo not given)	.	.	.	.	.	17%
COc1ccc(N(C(=O)CCl)C(C(=O)NCCc2ccccc2)c2cccs2)cc1 (stereo not given)	?	4.1µM*	11µM*	?	4.6µM*	0%
CCn1c(CN2CCCCC2)nc2cc(NC(=O)c3ccc([N+](=O)[O-])cc3)ccc21	.	9.2µM*	.	.	9.2µM*	-6%
NC(=S)n1[nH]c(-c2ccc([N+](=O)[O-])cc2)c(N=Nc2ccccc2[N+](=O)[O-])c1=O	-13%	?	?	?	?	-26%
CCOC(=O)CNC(=O)C(=O)NCC(=O)OCC	.	.	.	.	.	-2%
O=C(Nc1ncccc1O)c1ccc2c(c1)OCO2	.	16µM*	.	?	?	?
O=C(NCc1noc(Cc2cccs2)n1)C1NCCc2[nH]cnc21 (stereo not given)	.	.	.	.	.	129%
O=C(O)c1ccccc1Nc1ccc([N+](=O)[O-])cc1	10%	2.9µM*	42%[10 µM]	?	-20%	-12%
Nc1[nH]c(C(=O)c2ccc(Br)cc2)c(-c2ccccc2Br)c1C(=O)NCCc1c[nH]c2ccccc12	.	.	.	.	.	-22%
Cc1ccc(C(=O)N2CCC(C(=O)c3c(C)cc(C)cc3C)CC2)cc1	3%	?	-6%	16µM*	?	.
Cc1ccc(CNC(=O)Cn2c(-c3cccs3)cc3cc(Cl)ccc32)cc1	.	23µM*	.	.	?	-16%
SMILES	VP16 counter	TDP1 cell noCPT	RORg inh	ELG1 repair inh	TDP1 cell CPT	ALOX12 inh
O=C(Cc1ccccc1)c1c[nH]c(C(=O)C(Cl)(Cl)Cl)c1	19%	6.5µM*	-15%	9%	2.9µM*	-6%
COc1ccccc1N1CCN(CC(=O)Nc2c(C)n[nH]c2C)CC1	-7%	-1%	-13%	7%	-8%	?
CC(C)c1ncc(-c2ccccc2)[nH]1	.	.	.	.	.	-1%[12.5 µM]
CC(=O)c1cc(CN2CCC3(CC2)CN(CC(C)c2ccccc2)C(=O)O3)cs1 (stereo not given)	.	.	.	.	.	9%
COCCN1CC(CO)C2(CCN(C3CCSCC3)CC2)C1 (stereo not given)	.	.	.	.	.	159%
CCOc1ccc(NC(=O)Nc2ccc3nccnc3c2)cc1	1%	15µM*	?	?	?	57%
COc1cc(/C=C2\SC(=O)N(CC(=O)Nc3ccccc3F)C2=O)cc(Cl)c1O	-12%	13µM*	?	-18%	18µM*	-27%
COc1ccc(S(=O)(=O)Nc2ccccc2OC)cc1NC(=O)Cc1cccs1	-6%	21µM*	32%	3%	?	-4%
COc1ccc(NC(=O)c2cc3c(N(C)Cc4ccccc4)nc(C)cn3n2)cc1	.	.	.	.	.	67%
O=C(c1ccccc1)N1CCN(C(=O)c2ccccc2)c2ccccc21	.	?	.	.	8.2µM*	2%
COc1ccc(-c2cc(-c3ccccc3)nc3c2COc2ccccc2-3)cc1	.	-21%	.	.	-27%	-3%
COc1cc(/C=N/NC(=S)NC2CC3CCC2C3)ccc1O (stereo not given)	5µM*	?	2µM*	1%	?	?
CC(C)Oc1ccc(C(=O)NC(=S)Nc2ccc(Cl)c(C(=O)O)c2)cc1	-6%	-4%	-3%	?	?	10µM*
Cc1nn(C)cc1C(=O)N1C[C@@H](CO)[C@H](c2ccncc2)C1	.	.	.	.	.	50µM*
C=CCOc1c(Br)cc(CNc2ccc(NC(=O)C(C)C)c(OC)c2)cc1OC	-9%	18µM*	-9%	-7%	?	5%
Cc1ccccc1Cn1c2ccccc2c2cnn(CC(=O)NCCc3ccccc3)c(=O)c21	.	?	.	.	16µM*	-14%
CC(C)N1C(=O)Cc2ccccc2C1C(=O)NCc1cccc(F)c1 (stereo not given)	.	.	.	.	.	10%
c1ccc(C[C@H]2CN=C(Nc3ccccc3)N2CCCC2CCCC2)cc1	-1%	16µM*	-12%	?	?	.
O=C(C1CCCC1)N1CCC(n2cnnc2C2CC2)CC1	.	.	.	.	.	12%
